Laboratory results from PubChem BioAssay AID1135 (Sanford-Burnham Center for Chemical Genomics, 2008).
About 65 (0.03%) of roughly 200,000 compounds were called active.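 How the source made its calls: active means over 50% inhibition of tissue-nonspecific alkaline phosphatase at 20 µM in the single-dose screen; inactive means the rest.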 What follows is part of a selection rich in actives, with near analogues and random picks from the rest.

molecular target: Alkaline phosphatase, tissue-nonspecific isozyme (Homo sapiens) (UniProt P05186); assay: blockers of alkaline phosphatase TNAP activity – biochemical, luminescent, high phosphate acceptor level, uHTS, primary screen (AID 1135); settings: purified TNAP, CDP-star luminescence, 1 M DEA; at 20 µM; stronger effect = higher value;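 further: plate controls were DMSO wells for no effect and EDTA-quenched wells as full inhibition for full effect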
Sequence (P05186 whole entry, looked up): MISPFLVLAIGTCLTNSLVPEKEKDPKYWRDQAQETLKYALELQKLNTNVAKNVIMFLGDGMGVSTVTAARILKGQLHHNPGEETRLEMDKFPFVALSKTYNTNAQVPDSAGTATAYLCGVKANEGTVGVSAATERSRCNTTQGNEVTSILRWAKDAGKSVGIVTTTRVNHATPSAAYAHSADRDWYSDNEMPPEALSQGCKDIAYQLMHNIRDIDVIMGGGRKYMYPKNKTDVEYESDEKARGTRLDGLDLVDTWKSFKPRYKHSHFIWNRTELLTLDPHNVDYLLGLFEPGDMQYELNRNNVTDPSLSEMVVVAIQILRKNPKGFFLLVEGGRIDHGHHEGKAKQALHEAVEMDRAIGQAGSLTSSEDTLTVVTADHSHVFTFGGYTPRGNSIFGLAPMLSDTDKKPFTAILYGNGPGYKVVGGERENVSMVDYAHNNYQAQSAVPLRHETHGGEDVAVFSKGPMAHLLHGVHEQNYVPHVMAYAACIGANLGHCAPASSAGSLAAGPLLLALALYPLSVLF

inhibition, inactive:
O=C(Nc1ccc2c(c1)OCO2)c1sc2cc(Cl)ccc2c1Cl 0.3%, COc1ccc(NC(=O)CN(Cc2ccccc2)S(C)(=O)=O)cc1OC -3.6%, S=C(NCCc1ccccc1)NCC1CCCO1 (centres undefined) -0.7%, O=C(/C=C/c1ccccc1Cl)Nc1ccc(S(=O)(=O)Nc2ncccn2)cc1 -0.8%, NS(=O)(=O)c1ccc(CCNC(=O)c2ccc(Cl)cc2[N+](=O)[O-])cc1 5.9%, Cc1nnc(SC(C(=O)Nc2cc(Cl)cc(Cl)c2)c2ccccc2)[nH]c1=O (centres undefined) 2.4%, O=C(/C(=C/c1cccc(Cl)c1)c1nc2ccccc2[nH]1)c1ccccc1 -1.2%, C/C(=N\N=C(N)N)c1ccc(Cl)cc1 -5.8%, O=C(C(=O)N1CCc2ccccc2C1)c1c[nH]c2ccccc12 40.6%, N#Cc1c(NC(=O)CCCl)sc2c1CCCCC2 0.1%, CC/C(Cc1ccccc1)=N/NC(=O)CCn1nnc2ccccc21 -4.6%, O=C(COc1ccc(Cl)cc1)NCc1nnc(SCC(=O)NCC2CCCO2)o1 (centres undefined) -2.4%, COc1cccc(C(=O)Oc2cc(C)[nH]c(=O)c2[N+](=O)[O-])c1 -4.1%, O=C(Nc1cccc(Cl)c1)c1cc([N+](=O)[O-])ccc1N1CCN(CCO)CC1 2.5%, COc1ccccc1Oc1ccc(N/C=C2/CCCC2=O)cc1 -1.1%, O=C(NNc1cc(Cl)ccc1Cl)c1cccnc1Cl -3.3%, CCOc1ccc(NC(=O)CSc2ncnc3c2sc2ccccc23)cc1 -1.9%, Cc1[nH][nH]c(=O)c1C(c1ccc2c(c1)OCO2)c1c(C)[nH][nH]c1=O 44%, CCOCCCNC(=O)C(NC(=O)Cc1c[nH]c2ccccc12)c1ccc(OC)cc1 (centres undefined) 2.4%, O=C(COc1cc(Cl)c(Cl)cc1Cl)NC(=O)NC1CCCC1 0.7%, COc1cccc(NC(=S)N(Cc2ccc(C)cc2)Cc2ccccn2)c1 -3.4%, COc1ccc([N+](=O)[O-])cc1NC(=O)CC1SC(=Nc2cccc(C)c2C)N(/N=C(\C)c2ccc(C)cc2)C1=O (centres undefined) -3.9%, NS(=O)(=O)c1ccc(NC(=O)/C=C/c2ccccc2Cl)cc1 6.2%, Cn1c(=N)n(CC(O)c2cccs2)c2ccccc21 (centres undefined) -2%, Cc1ccc(C)c(-n2nnnc2SCC(=O)c2c(N)n(C)c(=O)n(C)c2=O)c1 -2.7%, C=CCNc1nc(Nc2ccc(Cl)cc2)nc(OC)n1 -3%, Cc1ccc(C(=O)COC(=O)CCCC(=O)NC2CCCCC2)cc1[N+](=O)[O-] -4.3%, OCCC1CN(Cc2cccc(OC3CCCC3)c2)CCN1Cc1ccsc1 (centres undefined) -1.7%, CN1CCN(C(=O)/C(=C\c2ccc3c(c2)OCO3)NC(=O)c2cccs2)CC1 -3.5%, Cc1ccc(CN2CCN(/N=C/c3ccco3)CC2)c(C)c1 -2%, OC(CN=c1sc2ccccc2n1CC(O)COc1ccccc1)COc1ccccc1 (centres undefined) -2%, O=C(Nc1ccc(N2CCOCC2)cc1)c1ccc(-c2ccccc2[N+](=O)[O-])o1 0.3%, COc1ccc(CCNC(=O)CSc2nc3[nH]ncc3c(=O)n2-c2cccc(C(F)(F)F)c2)cc1OC 2.6%, CCSc1ccccc1C(=O)Nc1ccc2c(c1)OCO2 -5.5%, Cc1ccccc1Nc1nc(N)nc(CSc2nnc3ccccn23)n1 -3.4%, O=C(NNC1CC(=O)N(c2cccc(Cl)c2)C1=O)c1cccnc1 (centres undefined) -3.4%, COC(=O)C(C(=O)Nc1cccc(Cl)c1C)C1CCCC1 (centres undefined) -6.6%, CCC(=O)Nc1c(C)n[nH]c1C -6.7%, CC1=C[C@H]2Cc3cc(C)cc(C)c3S(=O)(=O)[C@@H]2C=C1 1.3%, CC(C)(C)C(=O)N1CCC[C@@]1(CO)C(=O)O 1.3%, CC1(C)CC(=O)CC2(C1)NCC(c1ccccc1Cl)c1c2[nH]c2ccccc12 (centres undefined) -3.4%, COc1ccc(C/C(N)=N/OC(=O)c2ccco2)cc1OC -4.3%, COC(=O)c1c(NC(=O)c2c(Cl)cnn2C)sc(C)c1C -0.7%, Cc1ccc(S(=O)(=O)NC2(C(F)(F)F)NC(=O)N(CCc3ccccc3)C2=O)cc1 (centres undefined) -6.1%, CCc1nnc(NC(=O)CCCSc2nc3ccccc3[nH]2)s1 -4.4%, Cc1ccccc1C1=NC(C(F)(F)F)(C(F)(F)F)c2c(n(-c3ccc(F)cc3)c(=O)[nH]c2=O)N1 -3.5%, C=CCNc1scc(-c2ccccc2)[n+]1CC=C -7.7%, Cc1nc2ccccc2nc(C)c1=NOCc1ccc(Cl)cc1Cl -3.2%, CCCCN(C)CCNC(=O)CSCc1ccc(C)cc1 -5.4%, O=C(c1cc(Cl)cc(Cl)c1)N1CCC(=O)N(C(COCc2ccccc2)Cc2ccccc2)CC1 (centres undefined) -3.9%, CCOC(=O)N/N=C/c1cn(Cc2ccccc2Cl)c2ccccc12 0.2%, Cc1ccccc1CSCCNC(=O)c1ccc(N(C)S(=O)(=O)c2ccccc2)cc1 -8.8%, Cc1ccc(S(=O)(=O)N(C)C)cc1NC(=O)COC(=O)C1COc2ccccc2O1 (centres undefined) -3.2%, Cc1[nH][nH]c(=O)c1C(c1ccc(-c2ccc(Cl)cc2)o1)c1c(C)[nH][nH]c1=O 10.3%, CSCCC(NC(=O)c1cc([N+](=O)[O-])cc([N+](=O)[O-])c1)c1nc2ccccc2[nH]1 (centres undefined) -6.8%, CCn1c(SCC(=O)N/N=C/C=C/c2ccccc2[N+](=O)[O-])nnc1-c1ccccc1 1.3%, Cc1ccsc1C1C(C#N)=C(N)OC2=C1C(=O)CC(C)C2 (centres undefined) -0.4%, COCCn1c(SCC(=O)Nc2ccc3c(c2)CCC3)nc2ccccc2c1=O -1.3%, COc1cccc(CN(C)CC(=O)NCc2ccccc2Cl)c1OC 1.3%
